In PubChem BioAssay (EPA / NIEHS):
Active and inactive are the calls of the source. How the source made its calls: active means hit-call score of the fitted dose curve at least 0.9, where 1 is the maximum; inactive means score below 0.9.

Read-out: Alpha-fetoprotein (AFP) gene, AFP (gene 174)
Assay: LTEA_HepaRG_AFP: Life Technologies and Expression Analysis (LTEA) Assay for Alpha-fetoprotein (AFP) gene using HepaRG (AID 2283472);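 on AC50: AFP transcript by TaqMan qRT-PCR normalized to ACTB GAPDH and POLR2A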
Settings: mRNA level, 48 h; actives raise or lower the signal
Protocol: It is a marker of Undifferentiated hepatocyte.Data from the assay component LTEA_HepaRG_AFP was analyzed into 1 endpoint. This assay endpoint, LTEA_HepaRG_AFP, was analyzed with bidirectional fitting relative to DMSO as the negative control and baseline of activity. Using a type of inducible reporter, measures of mRNA induction for gain or loss-of-signal activity can be used to understand regulation of transcription factor activity. To generalize the intended target to other relatable targets, this assay endpoint is annotated to the background measurement intended target family, where the subfamily is assay control.
A total of 1060 chemcials from the ToxCast library were tested in eight-point concentration-response experiments. Cell culture and cytotoxicity assays were conducted at Thermo Fisher Scientific's Custom Services facility (Madison, WI). A single lot of human HepaRG cells (Thermo Fisher Scientific, Frederick, MD) was used for the cell culture experiments. 96-well format collagen type I coated plates of human HepaRG cells were prepared using established methods. Briefly, cryopreserved HepaRG cells were thawed, plated at a density of approximately 100,000 cells/well in HepaRG Thaw, Plate, and General Purpose media (HPRG770, Thermo Fisher Scientific), and incubated for 48 hours. 0.5% DMSO was selected as vehicle control to balance the requisite need of DMSO in HepaRG cultures to maintain differentiation (for example, baseline metabolism, proportions of hepatocytes vs. cholangiocytes), while enabling further hepatic receptor pathway activation (for example, PXR and CAR) in response to chemical exposure. 48 hours after plating, the culture medium was replaced with HepaRG Serum-Free Incudtion Media. Cells were exposed to each test chemical in duplicate and maintained in CO2 incubators for another 48 hours. Chemical plates were thawed to room temperature and 200x concentrations of treatment groups were prepared. 8-point conentration-reponse curves were made with the highest exposure at 100 uM, followed by half-log dilutions, all in 0.5% DMSO. Each test plate contained variouse controls, induction positive controls (1mM phenobarbital), cytotoxicity positive controls ([…] aflatoxin B1), vehicle controls (0.5% DMSO), and total lysis controls (0.5% DMSO). Cell morphology images were taken using an Essen IncuCyte FLR automated microscope, with six 96-well plates imaged in about 24 minutes. Images were captured and exported and JPEG files. Spent culture media was transfered to black-well plates for the LDH assay, and remaining media was sorted at -80 C for later use. Cells were treated with RLT buffer and frozen until shipped for gene expression analysis. Total RNA was isolated from the cell suspension in 75 uL of Buffer RLT (Qiagen, Germantown, MD 20874) by Quintiles/Expression Analysis (Durham, NC) using a custom isolation procedure. Total RNA from each plate well was transferred to a preamplification plate. Fluidigm's 96.96 Dynamic ArrayTM (Fluidigm, Amsterdam, the Netherlands) technology was used for gene expression analyses by quantitative reverse transcription polymerase chain reaction (qRT-PCR, performed by Quintiles/Expression Analysis, Durham, NC)89. Standard TaqManTM Assays (Applied Biosystems/ThermoFisher Scientific, Foster City, CA) were used to assess the expression of 93 genes selected based on their selectivity and sensitivity to important hepatic receptors known to be modulated by environmental chemicals; importance in human hepatocyte functionality; and hepatotoxicity. Three "housekeeping" endogenous control genes were also included and used for normalization: actin beta (ACTB), Glyceraldehyde 3 phosphate dehydrogenase (GAPDH) and RNA Polymerase II Subunit A (POLR2A). qRT-PCR was conducted according to the manufacturer's protocol.

Row | Structure (SMILES) | AC50 | outcome
1 | CCCCCCCCCCCCOS(=O)(=O)O | 77.7 µM (active) | 
2 | CCCCC=O |  | inactive
3 | CCC(C)c1ccccc1O (stereo unspecified) |  | inactive
4 | CN(C)CCOC(c1ccccc1)c1ccccc1 | 73.9 µM (active) | 
5 | N=C(N)c1ccc(OCCCCCOc2ccc(C(=N)N)cc2)cc1 | 7.45 µM (active) | 
6 | Cc1[nH]nc2c1N=C(c1ccccc1Cl)c1cc([N+](=O)[O-])ccc1N2 | 4.36 µM (active) | 
7 | CC(=O)Nc1ccc(O)cc1 |  | inactive
8 | CCCCC(CC)C(=O)O (stereo unspecified) |  | inactive
9 | CCCCCCCCCCCCCCC |  | inactive
10 | CCCCc1oc2ccccc2c1C(=O)c1cc(I)c(OCCN(CC)CC)c(I)c1 | 11.9 µM (active) | 
11 | O=C(CCCN1CCC(O)(c2ccc(Cl)cc2)CC1)c1ccc(F)cc1 | 67.8 µM (active) | 
12 | CS(=O)(=O)c1ccc([C@@H](CC2CCCC2)C(=O)Nc2cnccn2)cc1Cl | 69.8 µM (active) | 
13 | CN(Cc1cnc2nc(N)nc(N)c2n1)c1ccc(C(=O)N[C@@H](CCC(=O)O)C(=O)O)cc1 | 0.231 µM (active) | 
14 | O=C(c1ccccc1)c1ccccc1 |  | inactive
15 | O=C1NS(=O)(=O)c2ccccc21 |  | inactive
16 | OCC(CO)(CBr)CBr |  | inactive
